Experimental data: PubChem BioAssay (NCATS)
Results filed as inconclusive are left out. Active and inactive are the calls of the source. Calls come from the whole dose curve; as a rule, active = well fitted curve in the direction sought with a large enough effect; inconclusive = small, poorly fitted or top-dose-only effect, or another doubt; inactive = no such curve, though single readings can be large; an effect the other way counts as inactive or inconclusive.

Key:
HaCat [1] = test: Cytotoxic Profiling of Annotated Libraries Using Quantitative High-Throughput Screening (AID 1296008); conditions: Five cell lines viability, CellTiter-Glo ATP luminescence, 48-72 h; max response: active compounds read low; note: nearly all actives have a fitted effect of over 60% in size
Procedure, shortened: (§1)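 Cytotoxicity was measured as CellTiter-Glo ATP luminescence, read after 10 min at room temperature. Compound treatment of the cells lasted 48 or 72 hr at 37 degrees Celsius in a qHTS format.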

NIH3T3 = test: as above; conditions: Five cell lines viability, CellTiter-Glo ATP luminescence, 48-72 h; max response: active compounds read low
Procedure, shortened: as §1

HACAT [2] = test: qHTS assay to identify novel small-molecules to repurpose for Merkel cell carcinoma treatment (AID 1296009); conditions: MCC and control cell lines, CellTiter-Glo viability, 72 h; at 44.8 µM (top of the series) unless noted; note: nearly all actives have a fitted effect of over 60% in size; note: potency is the fitted concentration of half-maximal effect
Procedure, shortened: (§2)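 Cell viability, measured as CellTiter-Glo luminescence, was normalized between DMSO and no-cell wells. The cells had been exposed to 8- or 11-point compound dilutions for 72 hr at 37 degree celsius.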

MCC-13 = test: as above; conditions: MCC and control cell lines, CellTiter-Glo viability, 72 h; series mostly up to 46 µM
Procedure, shortened: as §2

MKL-2 = test: as above; conditions: MCC and control cell lines, CellTiter-Glo viability, 72 h; series mostly up to 46 µM
Procedure, shortened: as §2

UISO = test: as above; conditions: MCC and control cell lines, CellTiter-Glo viability, 72 h; series mostly up to 46 µM
Procedure, shortened: as §2

WaGa = test: as above; conditions: MCC and control cell lines, CellTiter-Glo viability, 72 h; series mostly up to 46 µM
Procedure, shortened: as §2

MCC-26 = test: as above; conditions: MCC and control cell lines, CellTiter-Glo viability, 72 h; series mostly up to 46 µM
Procedure, shortened: as §2

C33A = test: Primary qHTS to identify gynecologic anti-cancer compounds using libraries of approved drugs and bioactive compounds (AID 1345084); conditions: Gynecologic cancer cell panel viability, ATPlite luminescence, 48 h; series mostly up to 57.5 µM; note: nearly all actives have a fitted effect of over 55% in size
Procedure, shortened: (§3)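 ATP-based viability (ATPlite), 1,000 cells/well, 16 h pre-incubation, 48 h compound at 37 C, 5% CO2, 15 min RT before read.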

CASKI = test: as above; conditions: Gynecologic cancer cell panel viability, ATPlite luminescence, 48 h; series mostly up to 57.5 µM
Procedure, shortened: as §3

Es-2 = test: as above; conditions: Gynecologic cancer cell panel viability, ATPlite luminescence, 48 h; series mostly up to 57.5 µM
Procedure, shortened: as §3

HeLa = test: as above; conditions: Gynecologic cancer cell panel viability, ATPlite luminescence, 48 h; series mostly up to 57.5 µM
Procedure, shortened: as §3

Hek293T = test: as above; conditions: Gynecologic cancer cell panel viability, ATPlite luminescence, 48 h, control line for the selectivity index; series mostly up to 57.5 µM
Procedure, shortened: as §3

JEG-3 = test: as above; conditions: Gynecologic cancer cell panel viability, ATPlite luminescence, 48 h; series mostly up to 57.5 µM
Procedure, shortened: as §3

KB-3-1 = test: Cytotoxic Profiling of Annotated Libraries Using Quantitative High-Throughput Screening (AID 1296008); conditions: Five cell lines viability, CellTiter-Glo ATP luminescence, 48-72 h; max response: active compounds read low; note: nearly all actives have a fitted effect of over 60% in size
Procedure, shortened: as §1

MKL-1 = test: qHTS assay to identify novel small-molecules to repurpose for Merkel cell carcinoma treatment (AID 1296009); conditions: MCC and control cell lines, CellTiter-Glo viability, 72 h; series mostly up to 46 µM; note: nearly all actives have a fitted effect of over 60% in size; note: potency is the fitted concentration of half-maximal effect
Procedure, shortened: as §2

CAOV3 = test: Primary qHTS to identify gynecologic anti-cancer compounds using libraries of approved drugs and bioactive compounds (AID 1345084); conditions: Gynecologic cancer cell panel viability, ATPlite luminescence, 48 h; series mostly up to 57.5 µM; note: nearly all actives have a fitted effect of over 55% in size
Procedure, shortened: as §3
% is set by controls: 0 for no effect and ±100 for the full control effect.

CO[C@H]1C[C@@H]2CC[C@@H](C)[C@@](O)(O2)C(=O)C(=O)N2CCCC[C@@H]2C(=O)O[C@H]([C@H](C)C[C@@H]2CC[C@H](OP(C)(C)=O)[C@H](OC)C2)CC(=O)[C@H](C)C=C(C)[C@@H](O)[C@@H](OC)C(=O)[C@H](C)C[C@H](C)C=CC=CC=C1C
active: Potency (WaGa) 23.5 µM
inactive: outcome (HaCat [1]) | max response (NIH3T3) 4.15% | outcome (HACAT [2]) | Potency (MCC-13) | Potency (MKL-2) | Potency (UISO)

CC=CCC=CCCC(=O)[C@H]1O[C@@H]1C(N)=O
inactive: outcome (HaCat [1]) | outcome (HACAT [2]) | Potency (MCC-13) | Potency (MCC-26) | Potency (UISO) | Potency (WaGa)

COc1ccc(C2Sc3ccccc3N(CCN(C)C)C(=O)C2OC(C)=O)cc1 (centres undefined)
inactive: Potency (C33A) | Potency (CASKI) | Potency (Es-2) | Potency (HeLa) | Potency (Hek293T) | Potency (JEG-3)

O=C(O)[C@H]1O[C@H](Oc2cc3oc(-c4ccccc4)cc(=O)c3c(O)c2O)[C@H](O)[C@@H](O)[C@H]1O
inactive: max response (HaCat [1]) -7.89% | max response (KB-3-1) 2.26% | Potency (MCC-13) | Potency (MCC-26) | Potency (MKL-1) | Potency (UISO) | Potency (WaGa)

CC(C)OC(=O)C(C)(C)Oc1ccc(C(=O)c2ccc(Cl)cc2)cc1
inactive: Potency (C33A) | Potency (CAOV3) | Potency (CASKI) | Potency (HeLa) | Potency (JEG-3)

CC[C@]1(O)C[C@@H]2CN(CCc3c([nH]c4ccccc34)[C@@](C(=O)OC)(c3cc4c(cc3OC)N(C=O)[C@@H]3C45CCN4CC=C[C@](CC)([C@H]45)[C@@H](OC(C)=O)[C@]3(O)C(=O)OC)C2)C1 (some centres undefined)
inactive: Potency (MCC-13) | Potency (MCC-26) | Potency (MKL-1)

CO[C@H]1C=CO[C@@]2(C)Oc3c(C)c(O)c4c(O)c(c5c(c4c3C2=O)NC2(CCN(CC(C)C)CC2)N=5)=NC(=O)C(C)=CC=C[C@H](C)[C@H](O)[C@@H](C)[C@@H](O)[C@@H](C)[C@H](OC(C)=O)[C@H]1C
inactive: Potency (C33A) | Potency (CASKI) | Potency (Es-2) | Potency (HeLa) | Potency (Hek293T) | Potency (JEG-3)

CC=CCC(C)C(O)C1C(=O)NC(CC)C(=O)N(C)CC(=O)N(C)C(CC(C)C)C(=O)NC(C(C)C)C(=O)N(C)C(CC(C)C)C(=O)NC(C)C(=O)NC(C)C(=O)N(C)C(CC(C)C)C(=O)N(C)C(CC(C)C)C(=O)N(C)C(C(C)C)C(=O)N1C (centres undefined)
inactive: outcome (HACAT [2]) | Potency (MCC-13) | Potency (MCC-26) | Potency (MKL-1) | Potency (WaGa)

CC(=O)OC1C(C)OC(Oc2c(-c3ccc(O)cc3)oc3cc(O)cc(O)c3c2=O)C(O)C1OC(C)=O (centres undefined)
inactive: max response (KB-3-1) 7.1% | Potency (MCC-13) | Potency (UISO)

O=c1c(-c2ccc(O)cc2)coc2cc(OC3O[C@H](CO)[C@H](O)[C@H](O)[C@H]3O)cc(O)c12 (some centres undefined)
inactive: max response (HaCat [1]) -51.1% | Potency (MCC-13) | Potency (MKL-1) | Potency (MKL-2) | Potency (WaGa)

Cc1c(O)cccc1C(=O)N[C@@H](CSc1ccccc1)[C@H](O)CN1C[C@H]2CCCC[C@@H]2C[C@@H]1C(=O)NC(C)(C)C
inactive: Potency (MCC-13) | Potency (MCC-26) | Potency (MKL-1) | Potency (MKL-2)

O=c1[nH]cnc2c1ncn2[C@H]1CC[C@@H](CO)O1
inactive: Potency (C33A) | Potency (CAOV3) | Potency (CASKI) | Potency (Es-2) | Potency (HeLa) | Potency (Hek293T) | Potency (JEG-3)
